PubChem BioAssay AID1053122 (Broad Institute, 2014)
Entries with a potency or affinity are not part of this list. Active and inactive are the calls of the source.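 How the source made its calls: active means CTGF level falls with dose and the fitted half-maximal dose is at most twice the top valid dose; inconclusive means flat fit with 30 to 70% drop, or a poor fit; inactive means the rest.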

Assay: YAP1 pathway inhibition via CTGF transcript levels, dose response, cell-based, DLD1 colon cancer, RT-qPCR, cherry-pick (AID 1053122)
Details: DLD1 CTGF mRNA (YAP1 pathway), 24 h; series mostly up to 26 µM; CTGF expression fold change (lower = inhibition): at the top concentration

CTGF expression fold change (lower = inhibition), inactive:
Cc1ccc(S(=O)(=O)Nc2ccc3c(c2)CC(=O)N([C@H](C)CO)C[C@@H](C)[C@@H](CN(C)S(=O)(=O)c2ccccc2)O3)cc1 0.942 unspecified, C[C@@H]1CN([C@@H](C)CO)C(=O)c2cccc(NC(=O)c3nc4ccccc4s3)c2O[C@H]1CN(C)C(=O)Nc1ccc2c(c1)OCO2 0.667 unspecified, C[C@@H]1CN([C@H](C)CO)C(=O)c2ccccc2-c2ccccc2CO[C@@H]1CN(C)Cc1ccccc1C(F)(F)F 0.554 unspecified, CCCC#Cc1ccc([C@@H]2[C@@H](C#N)N(C(=O)CN3CCOCC3)[C@H]2CO)cc1 1.05 unspecified [at 23.5 µM], CNC[C@H]1Oc2c(NC(=O)Nc3cccc4ccccc34)cccc2C(=O)N([C@H](C)CO)C[C@@H]1C 0.813 unspecified, C[C@H]1CN([C@@H](C)CO)C(=O)c2cccc(NC(=O)c3ccc(-c4nccs4)cc3)c2O[C@@H]1CN(C)C(=O)Nc1ccc(C(F)(F)F)cc1 0.515 unspecified, COc1cccc(C#Cc2ccc3c(c2)O[C@@H](CN(C)C(=O)CN2CCOCC2)[C@@H](C)CN([C@@H](C)CO)S3(=O)=O)c1 1.13 unspecified, CO[C@H]1CN(C)C(=O)c2cc(NC(=O)Nc3ccccc3F)ccc2OC[C@H](C)N(CCC(F)(F)F)C[C@@H]1C 0.848 unspecified, O=C(Nc1cccc(F)c1)N1CCCCN2[C@H](C1)[C@H](c1ccc(C#Cc3cccnc3)cc1)[C@@H]2CO 0.636 unspecified, C[C@@H]1CN([C@@H](C)CO)C(=O)c2cc(C#Cc3ccccc3)cnc2O[C@@H]1CN(C)C(=O)c1ccccc1 0.83 unspecified, Cc1ccc(S(=O)(=O)N2CC[C@H]3[C@H](CO)Nc4ccc(-c5cccc(C(=O)N(C)C)c5)cc4[C@H]32)cc1 0.486 unspecified, C[C@@H]1CN([C@H](C)CO)C(=O)CCCn2nncc2CO[C@@H]1CN(C)C(=O)c1cc(-c2ccccc2)on1 0.625 unspecified, COc1ccc(CN(C)C[C@H]2Oc3ccc(NC(=O)Nc4ccc5c(c4)OCO5)cc3CC(=O)N([C@@H](C)CO)C[C@H]2C)cc1 0.724 unspecified, CCC(=O)N1Cc2cc(C(=O)NCc3cccc(F)c3)nc(-c3cccc(C4=CCCC4)c3)c2[C@H]1CCO 0.82 unspecified, CC(C)NC(=O)N[C@@H]1CC[C@H](CC(=O)NCCCN(C)C)O[C@@H]1CO 1.05 unspecified, CC(C)(C)[S@@](=O)N1Cc2cc(C(=O)NCC(F)(F)F)nc(-c3cccc(-c4cccc(F)c4)c3)c2[C@H]1CCO 0.913 unspecified, C[C@H]1CC=CC[C@@H](c2ccc(F)cc2)NC(=O)[C@H](Cc2ccccc2)N(C)C(=O)c2ccccc2O1 (mixture of isomers) 0.44 unspecified, COc1ccccc1C(=O)Nc1ccc2c(c1)C(=O)N(C)C[C@H](OC)[C@@H](C)CN(C(C)=O)[C@@H](C)CO2 0.589 unspecified, COc1ccc(NC(=O)N(C)C[C@H]2Oc3c(NC(=O)CCCCCC(=O)Nc4ccccc4N)cccc3C(=O)N([C@H](C)CO)C[C@@H]2C)cc1 0.828 unspecified [at 23.5 µM], C[C@@H]1CN([C@H](C)CO)C(=O)CCCn2nncc2CO[C@@H]1CN(C)Cc1cccc(C(F)(F)F)c1 0.647 unspecified, C[C@H](CO)N1C[C@H](C)[C@@H](CN(C)S(=O)(=O)c2ccc([N+](=O)[O-])cc2)OCc2ccccc2-c2c(n(C)c3ccccc23)C1=O 0.751 unspecified, CS(=O)(=O)N1CC(=O)N2[C@H](C1)[C@@H](c1ccc(C#Cc3ccc(F)cc3)cc1)[C@@H]2CO 0.547 unspecified, O=C(Nc1ccccc1)[C@@H]1[C@@H](CO)[C@@H]2Cn3c(cccc3=O)[C@H]1N2C(=O)c1ccc(F)cc1 1.04 unspecified, C[C@H](CO)N1C[C@H](C)[C@H](CN(C)Cc2ccc(Oc3ccccc3)cc2)OCc2ccccc2-c2ccccc2C1=O 0.56 unspecified [at 23.5 µM], CCC(=O)N1C[C@H](C)[C@@H](OC)CN(C)C(=O)c2cc(NC(=O)Nc3ccc(Cl)cc3)ccc2OC[C@@H]1C 0.537 unspecified, C[C@H](O)C#Cc1ccc([C@H]2[C@@H](CO)N3CCCCN(C(=O)c4ccc5c(c4)OCO5)C[C@@H]23)cc1 0.846 unspecified [at 23.5 µM], CN1CCN(C(=O)C[C@@H]2CC[C@H]3[C@@H](COc4ccc(NC(=O)C5CCOCC5)cc4C(=O)N3C)O2)CC1 0.869 unspecified
